This passage reports inhibition results from PubChem BioAssay AID588689 (Southern Research Specialized Biocontainment Screening …, 2011).

Screen size: about 340,000 compounds; about 1,000 (0.29%) were called active. Rule as the data show it: inconclusive = inhibition above about 29% without an active follow-up result; inactive = below that. Not all results are given here. Measured potencies and affinities stand elsewhere.

The assay has as its target Genome polyprotein (Dengue virus type 2 (strain 16681-PDK53)) (UniProt P29991). Put plainly: Dengue-2 NS5 methyltransferase inhibitors, primary screen, biochemical, confirmation dose response (AID 588689). The note with it: Dengue-2 NS5 methyltransferase capping enzyme assay, at 25 µM, stronger effect = higher value.
Setting [1] is: measured here: pilot screen replicate inhibition.

For orientation: inhibition means the change of the read-out against control, counted positive when it falls.

Turning to `Fc1cccc(/C=N/Nc2nccnc2Cl)c1`, the inhibition is -2.31% (inactive).
With `Cc1ccccc1S(=O)(=O)N1[C@@H](c2ccc(Cl)cc2)C(C(=O)O)=CC[C@H]1c1ccc(Cl)cc1`, the inhibition was 23.8% (inactive). Moreover, the inhibition under setting [1] is 2.15%.
As to `Cc1ccc([C@@H]2CC=C(C(=O)O)[C@H](c3ccccc3)N2S(=O)(=O)c2ccccc2C)cc1`, the inhibition is 11.1% (inactive).
Still for that read-out and setting: then `Cc1ccccc1S(=O)(=O)N1[C@@H](c2ccccc2)C(C(=O)O)=CC[C@H]1c1ccc(Cl)cc1`, with 12.8% (inactive).
For the molecule `Cc1ccc([C@H]2C(C(=O)O)=CC[C@@H](c3ccc(C)cc3)N2S(=O)(=O)c2ccccc2C)cc1`, the inhibition was 13.7% (inactive).
Same read-out and setting: for `COc1cccc(NC(=O)c2ccc(N3C(=O)C4CC=CCC4C3=O)cc2)c1` (centres undefined) the value was 0.77% (inactive); for `CN(C)C(CNC(=O)C1CCN(S(=O)(=O)c2cccc(C(F)(F)F)c2)CC1)c1ccccc1` (centres undefined), 0% (inactive); for `O=C(COc1ccc(F)c(Cl)c1)Nc1ccc(N2CCOCC2)cc1`, -11.9% (inactive).
Take `CN1C(=O)/C(=C2\SC(=S)N(C(CCC(=O)O)C(=O)O)C2=O)c2ccccc21` (centres undefined): the inhibition is 8.73% (inactive).
On to `O=C(O)C(Cc1ccc(O)cc1)N1C(=O)c2ccccc2C1=O` (centres undefined), for which the inhibition is -2.65% (inactive).
Still for that read-out and setting: then `Cc1c(N2C(=O)/C(=C3\C(=O)N(CC(=O)O)c4ccccc43)SC2=S)c(=O)n(-c2ccccc2)n1C`, with 36.3% (inactive); and `CCCC(C(=O)O)N1C(=O)/C(=C/c2cccn2C)SC1=S` (centres undefined), with -53.1% (inactive).
On the same count and under the same terms, for `O=C(Nc1ccccc1)N1CCNCC1` the value was -6.32% (inactive); for `CC1(C)OC1(C#N)c1ccccc1` (centres undefined), -5.44% (inactive).
Still for that read-out and setting: then `CCN(CC)S(=O)(=O)c1ccc(Nc2ccc(-c3ccc4c(c3)OCCO4)nn2)cc1`, with -4.94% (inactive); and `CC(=O)N1CCN(c2ccc(NC(=S)NC(=O)c3ccc(C)c([N+](=O)[O-])c3)cc2)CC1`, with -2.35% (inactive).
Take `O=C(NC(=O)c1cc([N+](=O)[O-])ccc1Cl)C1=C(N2CCCC2)COC1=O`: the inhibition was -8.37% (inactive).
For `Cn1c(=N)c(S(=O)(=O)c2ccccc2)cc2c(=O)n3ccccc3nc21`, the inhibition was -8.12% (inactive).
The same measure, in the same setting: then `CCOC(=O)C1(C)/C(=N/Nc2ccccc2Cl)C(=O)C(=O)N1c1ccccc1` (centres undefined), with -3.23% (inactive); and `CCOC(=O)C1(C)/C(=N/Nc2ccc(Cl)cc2)C(=O)C(=O)N1c1ccccc1` (centres undefined), with 3.28% (inactive).
Still for that read-out and setting: then `COC(C[C@@H](O)C[C@H](O)[C@@H](C)OCc1ccccc1)OC`, with -8.19% (inactive).
On the same count and under the same terms, then `CC/C(=N/NC(=O)c1ccc2c(c1)OCO2)c1ccccc1O`, with 3.08% (inactive).
For `Cc1cccc(CN2CCN(CC(=O)N3CCCC3)C2=O)c1`, the inhibition was -5.66% (inactive).
Still for that read-out and setting: for `CC(=O)C1=C(O)C(=O)N(c2cc(C(C)(C)C)on2)C1c1ccc(Br)cc1` (centres undefined) the value was 13.1% (inactive).
The same measure, in the same setting: then `CC(=O)C1=C(O)C(=O)N(Cc2cccnc2)C1c1ccc(C(C)C)cc1` (centres undefined), with -5.44% (inactive).
With `CC1=NN(Cc2ccccc2)C(=O)C1C(c1ccncc1)C(C#N)C#N` (centres undefined), the inhibition is 13.5% (inactive).
For `CC1=NNC(=O)C1C(c1ccc(F)cc1)C(C#N)C#N` (centres undefined), the inhibition was -10.2% (inactive).
On the same count and under the same terms, then `CC1=NNC(=O)C1C(c1ccccc1)C(C#N)C#N` (centres undefined), with -4.84% (inactive); and `Cc1cccc(CN2CCN(C(c3ccccc3)c3ccc(Cl)cc3)CC2)c1` (centres undefined), with 2.93% (inactive); and `S=C(N/N=C/c1ccc(Br)cc1)N1CCCCC1`, with 2.36% (inactive).
Regarding `CC(C)c1ccc(S(=O)(=O)N2CCN(C(=O)CCNS(=O)(=O)c3ccccc3F)CC2)cc1`, the inhibition is 2.2% (inactive).
`CCN1CCN(C(=O)/C=C/c2ccc(OC)cc2)CC1`: the inhibition is 0% (inactive). Further, the inhibition under setting [1] is -2.12%.
Regarding `CCn1c([N+](=O)[O-])nc2c1c(=O)[nH]c(=O)n2C`, the inhibition is -10.1% (inactive).
The same measure, in the same setting: for `Cc1ccc(SC(CC(=O)c2ccc(C)cc2)C(=O)O)cc1` (centres undefined) the value was 16.8% (inactive); for `Cc1ccc(SC(CC(=O)c2ccc(F)cc2)C(=O)O)cc1` (centres undefined), 0% (inactive).
On the same count and under the same terms, for `CSc1ccccc1OCc1cc(C(=O)N2CCN3CCCC3C2)no1` (centres undefined) the value was -0.87% (inactive); for `O=C1/C(=C\c2ccc(-c3ccccc3[N+](=O)[O-])o2)C(c2ccccc2)=NN1c1ccccc1`, 68.8% (inactive).
On the same count and under the same terms, then `O=C1ON=C(c2ccc(Cl)c([N+](=O)[O-])c2)/C1=C/c1cccc([N+](=O)[O-])c1O`, with -5.11% (inactive); and `COc1ccc(-c2ccc(/C=C3\C(=O)N(c4ccccc4)N=C3c3ccccc3)o2)c([N+](=O)[O-])c1`, with 6.61% (inactive); and `O=C1ON=C(c2ccccc2[N+](=O)[O-])/C1=C/c1cccc([N+](=O)[O-])c1O`, with -2.21% (inactive).
With `COc1cc([N+](=O)[O-])ccc1-c1ccc(/C=C2\C(=O)ON=C2c2ccccc2)o1`, the inhibition was 30.1% (inactive).
On the same count and under the same terms, for `Cc1ccc(/C=C2/C(=O)ON=C2c2ccccc2)o1` the value was 19.3% (inactive).
Same read-out and setting: for `COc1ccc(OCC(=O)N2CCCC2=O)c([N+](=O)[O-])c1` the value was 0.65% (inactive).
Same read-out and setting: for `CC(C)CC(NC(=O)C(NC(=O)OC(C)(C)C)C(C)C)C(=O)N1CCCC1C(N)=O` (centres undefined) the value was -8.35% (inactive); for `COc1cccc(-c2noc(CCC(=O)NCC3CCCO3)n2)c1` (centres undefined), 1.45% (inactive); for `CNC[C@@H]1OCc2cnnn2CCCC(=O)N([C@H](C)CO)C[C@H]1C`, 2.27% (inactive).
As for `O=C(CCNC(=O)c1ccc([N+](=O)[O-])cc1)Oc1ccc(F)c(F)c1`, the inhibition is -4.42% (inactive).
For the molecule `CCOC(=O)Cn1cnc2sc3c(c2c1=O)CCC3`, the inhibition was -3.92% (inactive).
The same measure, in the same setting: then `Cn1ccnc1SCC(=O)Nc1cc(F)ccc1F`, with -1.95% (inactive); and `COc1cccc2c1C(=O)C=C(C)C2=O`, with 5.85% (inactive).
Still for that read-out and setting: then `COC1=CC(=O)c2ccccc2C1=O`, with 0.72% (inactive).
On the same count and under the same terms, for `Cc1ccc(C)c(OCC(O)CN2CCc3ccccc3C2)c1C` (centres undefined) the value was -0.98% (inactive); for `CNS(=O)(=O)c1cccc(C(=O)NCC(c2ccco2)N(C)C)c1` (centres undefined), -4.17% (inactive); for `Cc1ccc(NC(=O)COC(=O)C2C3CC4OC(=O)C2C4C3)cc1` (centres undefined), -4.16% (inactive).
For the molecule `COc1ccc(N2CC(C(=O)OCC(=O)Nc3cccc(C)c3)CC2=O)cc1` (centres undefined), the inhibition was -2.68% (inactive).
Still for that read-out and setting: then `CCC(c1ccc(O)cc1)C(CC)c1ccc(O)cc1` (centres undefined), with -4.4% (inactive); and `CCC(c1ccc(O)c(O)c1)C(CC)c1ccc(O)c(O)c1` (centres undefined), with -0.78% (inactive).
